From article PMC7862700, “An all-to-all approach to the identification of sequence-specific readers for epigenetic DNA modifications on cytosine” come the findings set out here.

Holding throughout (test): DAPPL (digital affinity profiling via proximity ligation, sequencing); 10 mM Tris-HCl pH 7.5, 50 mM NaCl, 1 mM DTT, 4% glycerol, room temperature, 30 min; GST-TFs on glutathione beads, 16-mer random dsDNA library, 0.1% formaldehyde crosslink after washing; high values mean tight binding
One assay deals with T1, FEV (Homo sapiens, UniProt Q99581 1-238).
T1 sequence: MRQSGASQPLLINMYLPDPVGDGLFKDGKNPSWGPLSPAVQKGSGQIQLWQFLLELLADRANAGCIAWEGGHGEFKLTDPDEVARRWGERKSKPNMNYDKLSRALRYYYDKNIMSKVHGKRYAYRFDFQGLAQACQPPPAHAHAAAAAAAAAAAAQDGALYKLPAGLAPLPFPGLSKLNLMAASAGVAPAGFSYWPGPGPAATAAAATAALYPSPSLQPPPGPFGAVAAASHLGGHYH
The following applies: protein: recombinant; tags: N-terminal GST; dsDNA, one strand shown. The procedure, abridged: (§1)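 Human transcription factors were made in yeast as GST fusions, captured on glutathione beads and barcoded with DNA. With a tag-only sample included, the pool was incubated with 200 nmole of a random double-stranded 16-mer DNA library in Tris/NaCl/DTT/glycerol buffer at room temperature for 30 min, then crosslinked with 0.1% formaldehyde after washing, ligated by proximity, amplified and sequenced. For binding signal, each hexamer's read frequency for a factor is divided by its frequency for the tag-only sample.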

In the next assay the target is ETV5 (Homo sapiens, UniProt P41161 1-510). The following applies: protein: recombinant; tags: N-terminal GST; dsDNA, one strand shown. The procedure, abridged:
as §1

The target in another assay is HSF1 (Homo sapiens, UniProt Q00613 1-529). Conditions: protein: recombinant; tags: N-terminal GST; chain copies: 3; dsDNA, one strand shown. The procedure, abridged:
as §1

The target of the next assay is T2, SPIC (Homo sapiens, UniProt Q8N5J4 1-248).
T2 sequence: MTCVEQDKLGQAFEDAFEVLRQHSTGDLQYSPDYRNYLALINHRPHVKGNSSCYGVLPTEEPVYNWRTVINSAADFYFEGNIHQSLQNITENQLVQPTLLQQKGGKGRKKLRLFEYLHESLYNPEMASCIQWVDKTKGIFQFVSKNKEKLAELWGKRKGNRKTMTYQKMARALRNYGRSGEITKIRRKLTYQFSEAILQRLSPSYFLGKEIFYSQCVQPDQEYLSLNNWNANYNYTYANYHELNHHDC
The following applies: protein: recombinant; tags: N-terminal GST; dsDNA, one strand shown. The method in brief: as §1

In the next assay the target is ELF4 (Homo sapiens, UniProt Q99607 1-663). Conditions: protein: recombinant; tags: N-terminal GST; dsDNA, one strand shown. The procedure, abridged: as §1
For the next assay, the target named is T3, ELK4 (Homo sapiens, UniProt P28324-2 1-405).
T3 sequence: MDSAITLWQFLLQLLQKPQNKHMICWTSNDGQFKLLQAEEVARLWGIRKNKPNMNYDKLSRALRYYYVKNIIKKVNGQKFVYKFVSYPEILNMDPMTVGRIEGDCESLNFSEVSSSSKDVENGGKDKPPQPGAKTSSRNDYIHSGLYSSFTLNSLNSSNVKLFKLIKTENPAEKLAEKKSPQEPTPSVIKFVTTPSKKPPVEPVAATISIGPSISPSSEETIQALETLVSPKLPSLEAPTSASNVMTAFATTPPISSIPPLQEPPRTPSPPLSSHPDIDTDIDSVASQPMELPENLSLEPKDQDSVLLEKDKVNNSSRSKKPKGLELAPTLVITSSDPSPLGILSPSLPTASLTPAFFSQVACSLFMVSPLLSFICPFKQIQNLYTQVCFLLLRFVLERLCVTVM
Conditions: protein: recombinant; tags: N-terminal GST; dsDNA, one strand shown. The method in brief:
as §1

In another assay the target is T4, ETV2 (Homo sapiens, UniProt O00321 1-342).
T4 sequence: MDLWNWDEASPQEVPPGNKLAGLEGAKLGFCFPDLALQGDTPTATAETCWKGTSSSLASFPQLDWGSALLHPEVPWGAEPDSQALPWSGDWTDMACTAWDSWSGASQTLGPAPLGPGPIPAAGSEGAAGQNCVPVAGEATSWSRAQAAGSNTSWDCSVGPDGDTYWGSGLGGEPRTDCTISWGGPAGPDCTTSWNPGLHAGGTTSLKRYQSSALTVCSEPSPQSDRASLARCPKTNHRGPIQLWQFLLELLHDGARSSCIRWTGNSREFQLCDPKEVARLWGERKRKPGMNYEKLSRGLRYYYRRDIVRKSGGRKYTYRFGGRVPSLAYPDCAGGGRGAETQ
Conditions: protein: recombinant; tags: N-terminal GST; dsDNA, one strand shown. The procedure, abridged:
as §1

The target in a further assay is T5, ELF3 (Homo sapiens, UniProt P78545 1-371).
T5 sequence: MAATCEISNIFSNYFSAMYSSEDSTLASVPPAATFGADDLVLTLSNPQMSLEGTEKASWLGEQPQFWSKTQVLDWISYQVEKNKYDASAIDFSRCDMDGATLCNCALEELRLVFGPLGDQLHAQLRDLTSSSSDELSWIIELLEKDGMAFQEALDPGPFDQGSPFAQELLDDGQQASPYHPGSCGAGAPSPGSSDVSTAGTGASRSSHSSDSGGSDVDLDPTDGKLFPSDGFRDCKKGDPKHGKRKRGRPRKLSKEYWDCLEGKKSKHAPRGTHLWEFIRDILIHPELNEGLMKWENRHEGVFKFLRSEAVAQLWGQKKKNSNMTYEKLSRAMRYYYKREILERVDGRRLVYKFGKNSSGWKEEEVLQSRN
Conditions: protein: recombinant; tags: N-terminal GST; dsDNA, one strand shown. The method in brief: as §1

The next assay addresses CRX (Homo sapiens, UniProt O43186 1-299). Conditions: protein: recombinant; tags: N-terminal GST; dsDNA, one strand shown. The method in brief:
as §1

Another assay concerns the target ETV1 (Homo sapiens, UniProt P50549 1-477). The following applies: protein: recombinant; tags: N-terminal GST; dsDNA, one strand shown. The method in brief:
as §1

Another assay has as its target T6, ERF (Homo sapiens, UniProt P50548 1-548).
T6 sequence: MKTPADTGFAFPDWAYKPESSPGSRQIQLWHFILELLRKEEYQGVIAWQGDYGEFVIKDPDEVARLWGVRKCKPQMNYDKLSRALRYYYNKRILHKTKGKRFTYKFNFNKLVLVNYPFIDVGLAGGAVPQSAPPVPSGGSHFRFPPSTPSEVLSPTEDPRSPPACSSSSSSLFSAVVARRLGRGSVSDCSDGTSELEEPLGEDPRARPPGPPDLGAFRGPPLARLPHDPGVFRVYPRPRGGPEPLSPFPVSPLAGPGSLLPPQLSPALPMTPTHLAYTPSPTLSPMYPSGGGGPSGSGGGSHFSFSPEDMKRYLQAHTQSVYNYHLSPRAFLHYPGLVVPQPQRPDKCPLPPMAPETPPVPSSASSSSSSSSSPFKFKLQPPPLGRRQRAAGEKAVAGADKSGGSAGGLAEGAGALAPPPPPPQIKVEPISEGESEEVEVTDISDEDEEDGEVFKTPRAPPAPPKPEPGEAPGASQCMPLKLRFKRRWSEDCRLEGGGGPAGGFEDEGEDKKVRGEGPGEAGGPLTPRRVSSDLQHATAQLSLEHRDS
The following applies: protein: recombinant; tags: N-terminal GST; dsDNA, one strand shown. The procedure, abridged: as §1

In another assay the target is T7, ETV3L (Homo sapiens, UniProt Q6ZN32 1-361).
T7 sequence: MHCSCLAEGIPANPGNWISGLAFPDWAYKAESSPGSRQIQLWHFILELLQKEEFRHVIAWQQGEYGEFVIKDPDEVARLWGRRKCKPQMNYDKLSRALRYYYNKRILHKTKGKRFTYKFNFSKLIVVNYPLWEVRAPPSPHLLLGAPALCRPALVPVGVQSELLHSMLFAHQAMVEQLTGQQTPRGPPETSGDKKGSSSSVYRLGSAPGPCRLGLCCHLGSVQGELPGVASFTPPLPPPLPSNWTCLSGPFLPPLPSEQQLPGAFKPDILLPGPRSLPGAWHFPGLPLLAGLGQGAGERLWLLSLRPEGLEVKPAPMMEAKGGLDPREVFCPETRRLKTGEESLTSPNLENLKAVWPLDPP
Conditions: protein: recombinant; tags: N-terminal GST; dsDNA, one strand shown. The procedure, abridged:
as §1

The next assay concerns the target T8, ETS2 (Homo sapiens, UniProt P15036 1-469).
T8 sequence: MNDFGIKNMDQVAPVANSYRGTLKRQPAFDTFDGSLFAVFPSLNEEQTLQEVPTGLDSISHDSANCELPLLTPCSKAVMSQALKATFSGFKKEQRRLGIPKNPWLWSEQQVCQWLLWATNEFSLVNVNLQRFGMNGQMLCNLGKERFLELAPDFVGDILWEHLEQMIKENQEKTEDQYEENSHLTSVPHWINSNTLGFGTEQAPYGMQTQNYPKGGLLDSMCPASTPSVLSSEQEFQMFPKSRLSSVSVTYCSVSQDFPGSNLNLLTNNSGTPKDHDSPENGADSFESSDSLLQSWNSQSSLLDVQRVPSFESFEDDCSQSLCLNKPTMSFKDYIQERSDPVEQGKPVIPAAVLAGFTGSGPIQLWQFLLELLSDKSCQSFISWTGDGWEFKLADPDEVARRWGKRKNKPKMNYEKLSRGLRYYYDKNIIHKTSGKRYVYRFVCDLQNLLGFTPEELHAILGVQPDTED
The following applies: protein: recombinant; tags: N-terminal GST; dsDNA, one strand shown. The procedure, abridged: as §1

A further assay deals with T9, SPDEF (Homo sapiens, UniProt O95238 1-335).
T9 sequence: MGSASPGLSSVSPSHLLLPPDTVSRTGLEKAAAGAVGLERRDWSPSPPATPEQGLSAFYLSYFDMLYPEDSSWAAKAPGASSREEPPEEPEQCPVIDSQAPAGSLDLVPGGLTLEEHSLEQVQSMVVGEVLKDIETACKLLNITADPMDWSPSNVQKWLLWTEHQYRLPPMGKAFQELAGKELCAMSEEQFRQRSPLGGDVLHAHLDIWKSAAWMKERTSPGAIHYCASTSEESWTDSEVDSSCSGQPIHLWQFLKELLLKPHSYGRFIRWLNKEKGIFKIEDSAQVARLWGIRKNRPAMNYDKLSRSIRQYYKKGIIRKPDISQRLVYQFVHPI
Conditions: protein: recombinant; tags: N-terminal GST; dsDNA, one strand shown. The method in brief: as §1

In a further assay the target is T10, ETV7 (Homo sapiens, UniProt Q9Y603 1-341).
T10 sequence: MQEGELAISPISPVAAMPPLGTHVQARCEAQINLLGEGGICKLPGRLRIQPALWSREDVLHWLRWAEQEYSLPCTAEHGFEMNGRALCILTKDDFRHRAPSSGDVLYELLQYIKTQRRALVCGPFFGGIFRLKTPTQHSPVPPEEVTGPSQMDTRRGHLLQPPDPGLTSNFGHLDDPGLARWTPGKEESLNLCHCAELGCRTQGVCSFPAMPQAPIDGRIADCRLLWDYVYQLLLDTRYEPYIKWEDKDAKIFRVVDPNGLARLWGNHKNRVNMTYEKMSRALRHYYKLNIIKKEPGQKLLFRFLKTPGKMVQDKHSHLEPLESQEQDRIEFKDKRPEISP
Conditions: protein: recombinant; tags: N-terminal GST; dsDNA, one strand shown. The procedure, abridged:
as §1

A further assay deals with T11, ELF5 (Homo sapiens, UniProt Q9UKW6-2 1-255).
T11 sequence: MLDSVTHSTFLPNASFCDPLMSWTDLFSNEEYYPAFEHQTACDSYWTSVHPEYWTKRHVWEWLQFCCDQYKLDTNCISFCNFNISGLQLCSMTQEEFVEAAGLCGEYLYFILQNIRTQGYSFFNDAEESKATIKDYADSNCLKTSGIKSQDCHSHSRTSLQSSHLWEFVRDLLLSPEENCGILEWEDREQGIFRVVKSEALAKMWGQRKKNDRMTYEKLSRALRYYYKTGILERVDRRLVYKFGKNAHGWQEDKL
Conditions: protein: recombinant; tags: N-terminal GST; dsDNA, one strand shown. The method in brief:
as §1

The target of a further assay is T12, ETV3 (Homo sapiens, UniProt P41162-2 1-143).
T12 sequence: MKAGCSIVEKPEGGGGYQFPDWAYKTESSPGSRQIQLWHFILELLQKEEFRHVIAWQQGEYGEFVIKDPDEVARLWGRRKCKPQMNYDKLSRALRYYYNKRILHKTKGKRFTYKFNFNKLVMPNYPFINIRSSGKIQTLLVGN
Conditions: protein: recombinant; tags: N-terminal GST; dsDNA, one strand shown. The procedure, abridged: as §1

For a further assay, the target named is ETV6 (Homo sapiens, UniProt P41212 1-452). The following applies: protein: recombinant; tags: N-terminal GST; dsDNA, one strand shown. The procedure, abridged: as §1
Chain of ETV6 (P41212 whole entry): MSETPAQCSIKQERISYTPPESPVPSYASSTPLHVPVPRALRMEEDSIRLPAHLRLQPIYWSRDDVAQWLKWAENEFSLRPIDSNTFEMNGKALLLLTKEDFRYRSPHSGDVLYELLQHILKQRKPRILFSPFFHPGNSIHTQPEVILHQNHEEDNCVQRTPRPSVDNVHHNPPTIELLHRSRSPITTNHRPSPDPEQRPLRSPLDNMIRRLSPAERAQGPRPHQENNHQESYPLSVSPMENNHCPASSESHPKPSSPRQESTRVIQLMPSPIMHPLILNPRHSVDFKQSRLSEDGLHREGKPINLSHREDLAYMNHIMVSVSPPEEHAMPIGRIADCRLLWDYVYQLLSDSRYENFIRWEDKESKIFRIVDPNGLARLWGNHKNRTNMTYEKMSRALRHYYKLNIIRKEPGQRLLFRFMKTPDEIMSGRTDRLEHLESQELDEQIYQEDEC

Chain of CRX (O43186 whole entry): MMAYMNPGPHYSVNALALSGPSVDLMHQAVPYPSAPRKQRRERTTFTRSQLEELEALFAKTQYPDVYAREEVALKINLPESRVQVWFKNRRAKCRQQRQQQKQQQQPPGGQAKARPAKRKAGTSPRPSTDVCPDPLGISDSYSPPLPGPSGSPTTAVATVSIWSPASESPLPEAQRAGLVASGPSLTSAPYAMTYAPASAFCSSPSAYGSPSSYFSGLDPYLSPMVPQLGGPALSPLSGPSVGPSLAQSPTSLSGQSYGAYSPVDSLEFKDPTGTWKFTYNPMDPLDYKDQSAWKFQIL
Chain of ELF4 (Q99607 whole entry): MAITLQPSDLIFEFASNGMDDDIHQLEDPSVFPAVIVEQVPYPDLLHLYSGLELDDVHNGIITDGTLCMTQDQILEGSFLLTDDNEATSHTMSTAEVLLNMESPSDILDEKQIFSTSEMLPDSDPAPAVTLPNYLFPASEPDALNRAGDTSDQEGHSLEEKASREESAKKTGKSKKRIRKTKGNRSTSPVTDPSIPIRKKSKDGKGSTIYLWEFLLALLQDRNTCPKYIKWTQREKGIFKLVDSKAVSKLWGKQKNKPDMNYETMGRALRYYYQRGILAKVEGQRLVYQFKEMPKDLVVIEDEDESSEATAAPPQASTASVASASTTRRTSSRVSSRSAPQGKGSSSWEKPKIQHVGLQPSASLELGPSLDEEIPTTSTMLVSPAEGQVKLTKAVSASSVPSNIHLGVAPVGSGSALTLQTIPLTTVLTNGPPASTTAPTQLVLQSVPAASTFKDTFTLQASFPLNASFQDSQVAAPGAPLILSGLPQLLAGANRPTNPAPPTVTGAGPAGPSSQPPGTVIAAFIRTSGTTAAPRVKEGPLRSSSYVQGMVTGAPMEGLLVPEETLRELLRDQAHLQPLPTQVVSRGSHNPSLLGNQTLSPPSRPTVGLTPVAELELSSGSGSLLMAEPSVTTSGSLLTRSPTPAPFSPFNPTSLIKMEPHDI
Chain of HSF1 (Q00613 whole entry): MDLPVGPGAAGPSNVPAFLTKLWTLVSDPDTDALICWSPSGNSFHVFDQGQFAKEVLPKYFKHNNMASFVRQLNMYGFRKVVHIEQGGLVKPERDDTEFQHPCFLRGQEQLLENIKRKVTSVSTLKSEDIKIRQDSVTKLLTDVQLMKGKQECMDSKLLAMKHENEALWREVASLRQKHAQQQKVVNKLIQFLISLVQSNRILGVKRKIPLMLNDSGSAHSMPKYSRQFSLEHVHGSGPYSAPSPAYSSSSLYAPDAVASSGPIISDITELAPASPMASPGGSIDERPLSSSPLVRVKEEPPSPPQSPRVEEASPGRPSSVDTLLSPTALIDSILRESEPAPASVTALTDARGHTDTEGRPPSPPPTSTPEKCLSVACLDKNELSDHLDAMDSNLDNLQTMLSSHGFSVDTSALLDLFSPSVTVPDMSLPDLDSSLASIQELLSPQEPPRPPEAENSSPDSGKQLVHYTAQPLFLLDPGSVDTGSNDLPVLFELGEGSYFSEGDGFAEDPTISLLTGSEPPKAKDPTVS
Chain of ETV1 (P50549 whole entry): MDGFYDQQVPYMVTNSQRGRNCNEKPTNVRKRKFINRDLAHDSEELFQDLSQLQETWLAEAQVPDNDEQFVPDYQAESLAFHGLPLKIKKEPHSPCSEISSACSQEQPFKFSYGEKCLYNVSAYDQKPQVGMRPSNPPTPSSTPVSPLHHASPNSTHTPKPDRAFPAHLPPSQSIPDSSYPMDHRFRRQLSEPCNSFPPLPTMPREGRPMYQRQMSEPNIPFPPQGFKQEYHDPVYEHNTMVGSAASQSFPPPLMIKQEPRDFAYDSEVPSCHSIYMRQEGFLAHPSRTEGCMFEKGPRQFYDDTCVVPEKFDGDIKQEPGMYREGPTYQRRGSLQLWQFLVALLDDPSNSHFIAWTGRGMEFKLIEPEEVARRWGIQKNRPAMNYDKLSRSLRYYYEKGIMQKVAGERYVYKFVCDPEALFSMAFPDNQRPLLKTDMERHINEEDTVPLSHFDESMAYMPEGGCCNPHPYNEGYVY
Chain of ETV5 (P41161 whole entry): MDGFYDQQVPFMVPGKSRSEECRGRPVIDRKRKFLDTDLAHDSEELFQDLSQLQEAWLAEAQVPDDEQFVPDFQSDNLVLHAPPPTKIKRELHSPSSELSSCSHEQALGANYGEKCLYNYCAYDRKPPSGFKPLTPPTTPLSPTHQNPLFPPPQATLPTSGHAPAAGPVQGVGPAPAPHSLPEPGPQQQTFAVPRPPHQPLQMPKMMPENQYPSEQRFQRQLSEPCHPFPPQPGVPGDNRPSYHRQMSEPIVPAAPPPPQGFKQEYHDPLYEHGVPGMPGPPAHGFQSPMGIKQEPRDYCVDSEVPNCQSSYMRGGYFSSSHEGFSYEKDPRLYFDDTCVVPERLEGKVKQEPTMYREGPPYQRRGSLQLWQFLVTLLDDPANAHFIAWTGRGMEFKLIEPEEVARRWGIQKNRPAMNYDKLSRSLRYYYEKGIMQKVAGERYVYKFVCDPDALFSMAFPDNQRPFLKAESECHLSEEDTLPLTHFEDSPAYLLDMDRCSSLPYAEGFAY

Regarding AACTAA, the binding signal with FEV was 1.35 fold enrichment (6-mer frequency, TF over GST control); with ETV5, 1.39 fold enrichment (6-mer frequency, TF over GST control); in the assay with HSF1 it was 1.44 fold enrichment (6-mer frequency, TF over GST control); in the assay with SPIC it was 1.3 fold enrichment (6-mer frequency, TF over GST control); in the assay with ELF4, 1.45 fold enrichment (6-mer frequency, TF over GST control); with ELK4, 1.3 fold enrichment (6-mer frequency, TF over GST control). For the same sequence, the binding signal with ETV2 was 1.24 fold enrichment (6-mer frequency, TF over GST control); with ELF3, 1.3 fold enrichment (6-mer frequency, TF over GST control); with CRX, 1.84 fold enrichment (6-mer frequency, TF over GST control); with ETV1 it was 1.39 fold enrichment (6-mer frequency, TF over GST control); with ERF, 1.36 fold enrichment (6-mer frequency, TF over GST control); with ETV3L it was 1.25 fold enrichment (6-mer frequency, TF over GST control). For the same sequence, the binding signal is 1.4 fold enrichment (6-mer frequency, TF over GST control) with ETS2; 1.31 fold enrichment (6-mer frequency, TF over GST control) with SPDEF; 1.33 fold enrichment (6-mer frequency, TF over GST control) with ETV7; 1.38 fold enrichment (6-mer frequency, TF over GST control) with ELF5; 1.29 fold enrichment (6-mer frequency, TF over GST control) with ETV3; 1.42 fold enrichment (6-mer frequency, TF over GST control) in the assay with ETV6.
